# Laboratory results reported in PubChem BioAssay AID1159580 (chemical genetic matrix, 2015).
# Out of some 5,500 compounds screened, about 2,000 (36%) were called active. Roughly 18% stayed inconclusive and do not appear here. This is one part of the list. Values without a mark were called inactive. Cut-off read from the data, not from the text of the source: active = normalized growth mostly below about 0.91 (no sharp cut-off); inconclusive = no clear call, values can overlap the other calls; inactive = mostly above about 0.92.
# Experiment: chemical genetic growth profiling, strain panel (AID 1159580);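 note: tested at 20 µM; growth read once vehicle control cultures reached saturation at 30 °C; 1 = growth at the plate median or of vehicle wells; lower values mean less growth of the strain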
# Conditions: S. cerevisiae deletion strains, growth OD
smiles,measurement,setting,value
C[C@H]1[C@H](C)CC[C@]2(C(=O)O)CC[C@]3(C)C(=CCC4[C@@]5(C)C[C@@H](O)[C@H](O)[C@@](C)(CO)C5CC[C@]43C)[C@H]12 (stereo not given in full),normalized growth,"locus YAL021C, strain ccr4, stronger effect = lower value",0.993
same,normalized growth,"locus YAL026C, strain drs2, stronger effect = lower value",1.04
same,normalized growth,"locus YAL030W, strain snc1, stronger effect = lower value",1.02
same,normalized growth,"locus YBL061C, strain skt5, stronger effect = lower value",1.01
same,normalized growth,"locus YBR009C, strain hhf1, stronger effect = lower value",1.01
same,normalized growth,"locus YBR023C, strain chs3, stronger effect = lower value",0.995
same,normalized growth,"locus YBR171W, strain sec66, stronger effect = lower value",1.04
same,normalized growth,"locus YBR231C, strain swc5, stronger effect = lower value",1.03
same,normalized growth,"locus YBR279W, strain paf1, stronger effect = lower value",1.01
same,normalized growth,"locus YCL011C, strain gbp2, stronger effect = lower value",1.02
same,normalized growth,"locus YCL016C, strain dcc1, stronger effect = lower value",1.01
same,normalized growth,"locus YCL061C, strain MRC1, stronger effect = lower value",1.02
same,normalized growth,"locus YCL069W, strain vba3, stronger effect = lower value",1.03
same,normalized growth,"locus YCR088W, strain abp1, stronger effect = lower value",1.03
same,normalized growth,"locus YDL005C, strain med2, stronger effect = lower value",1.03
same,normalized growth,"locus YDL040C, strain nat1, stronger effect = lower value",1.02
same,normalized growth,"locus YDR001C, strain nth1, stronger effect = lower value",1.03
same,normalized growth,"locus YDR069C, strain doa4, stronger effect = lower value",1.02
same,normalized growth,"locus YDR137W, strain rgp1, stronger effect = lower value",0.982
same,normalized growth,"locus YDR159W, strain sac3, stronger effect = lower value",0.983
same,normalized growth,"locus YDR195W, strain ref2",0.945
same,normalized growth,"locus YDR297W, strain sur2, stronger effect = lower value",1.02
same,normalized growth,"locus YDR334W, strain swr1, stronger effect = lower value",1.04
same,normalized growth,"locus YDR335W, strain msn5, stronger effect = lower value",1.02
same,normalized growth,"locus YDR392W, strain spt3, stronger effect = lower value",0.931
same,normalized growth,"locus YEL003W, strain gim4, stronger effect = lower value",1.02
same,normalized growth,"locus YEL037C, strain rad23, stronger effect = lower value",1.03
same,normalized growth,"locus YEL061C, strain CIN8 (second series), stronger effect = lower value",1.03
same,normalized growth,"locus YER015W, strain faa2, stronger effect = lower value",1.02
same,normalized growth,"locus YER016W, strain bim1, stronger effect = lower value",1.02
same,normalized growth,"locus YER111C, strain swi4, stronger effect = lower value",1.03
same,normalized growth,"locus YER155C, strain BEM2 (second series), stronger effect = lower value",1
same,normalized growth,"locus YFR010W, strain ubp6, stronger effect = lower value",1.04
same,normalized growth,"locus YGL167C, strain pmr1, stronger effect = lower value",1.03
same,normalized growth,"locus YGL173C, strain kem1, stronger effect = lower value",1.03
same,normalized growth,"locus YGL227W, strain vid30, stronger effect = lower value",1.04
same,normalized growth,"locus YGL240W, strain doc1, stronger effect = lower value",0.988
same,normalized growth,"locus YGL253W, strain hxk2, stronger effect = lower value",1.03
same,normalized growth,"locus YHR013C, strain ard1, stronger effect = lower value",1.03
same,normalized growth,"locus YHR027C, strain rpn1, stronger effect = lower value",1.02
same,normalized growth,"locus YHR030C, strain SLT2, stronger effect = lower value",0.949
same,normalized growth,"locus YHR079C, strain IRE1, stronger effect = lower value",0.937
same,normalized growth,"locus YHR142W, strain chs7, stronger effect = lower value",0.996
same,normalized growth,"locus YJL092W, strain hpr5, stronger effect = lower value",1.04
same,normalized growth,"locus YJL095W, strain BCK1 (second series), stronger effect = lower value",1.02
same,normalized growth,"locus YJL095W, strain BCK1, stronger effect = lower value",0.911
same,normalized growth,"locus YJL115W, strain asf1, stronger effect = lower value",1.02
same,normalized growth,"locus YJL129C, strain trk1, stronger effect = lower value",1
same,normalized growth,"locus YJL154C, strain vps35, stronger effect = lower value",1.03
same,normalized growth,"locus YJL164C, strain tpk1, stronger effect = lower value",0.993
same,normalized growth,"locus YJL166W, strain qcr8, stronger effect = lower value",0.996
same,normalized growth,"locus YJL187C, strain SWE1, stronger effect = lower value",1.02
same,normalized growth,"locus YJR066W, strain TOR1, stronger effect = lower value",0.939
same,normalized growth,"locus YKL160W, strain elf1, stronger effect = lower value",0.975
same,normalized growth,"locus YKR026C, strain gcn3, stronger effect = lower value",1.03
same,normalized growth,"locus YKR091W, strain srl3, stronger effect = lower value",1.02
same,normalized growth,"locus YLL001W, strain dnm1, stronger effect = lower value",1
same,normalized growth,"locus YLL026W, stronger effect = lower value",1.01
same,normalized growth,"locus YLL041C, strain sdh2, stronger effect = lower value",1.02
same,normalized growth,"locus YLR027C, strain aat2, stronger effect = lower value",1.01
same,normalized growth,"locus YLR113W, strain HOG1, stronger effect = lower value",0.721 (active)
same,normalized growth,"locus YLR221C, strain rsa3, stronger effect = lower value",0.982
same,normalized growth,"locus YLR258W, strain gsy2, stronger effect = lower value",1.01
same,normalized growth,"locus YLR262C, strain YPT6 (second series), stronger effect = lower value",0.975
same,normalized growth,"locus YLR320W, strain mms22, stronger effect = lower value",1.02
same,normalized growth,"locus YLR342W, strain FKS1, stronger effect = lower value",1.04
same,normalized growth,"locus YLR357W, strain rsc2, stronger effect = lower value",1.05
same,normalized growth,"locus YLR370C, strain arc18, stronger effect = lower value",1.03
same,normalized growth,"locus YLR384C, strain iki3, stronger effect = lower value",1.03
same,normalized growth,"locus YML120C, strain ndi1, stronger effect = lower value",0.978
same,normalized growth,"locus YMR058W, strain fet3, stronger effect = lower value",1.03
same,normalized growth,"locus YMR125W, strain sto1, stronger effect = lower value",1.05
same,normalized growth,"locus YMR129W, stronger effect = lower value",1.04
same,normalized growth,"locus YMR205C, strain PFK2, stronger effect = lower value",1.01
same,normalized growth,"locus YMR231W, strain pep5, stronger effect = lower value",1.03
same,normalized growth,"locus YNL071W, strain lat1, stronger effect = lower value",1.02
same,normalized growth,"locus YNL183C, strain NPR1, stronger effect = lower value",0.894
same,normalized growth,"locus YNL209W, strain ssb2, stronger effect = lower value",1.03
same,normalized growth,"locus YNL248C, strain rpa49, stronger effect = lower value",1.03
same,normalized growth,"locus YNL322C, strain KRE1 (second series), stronger effect = lower value",1.03
same,normalized growth,"locus YNR049C, strain mso1, stronger effect = lower value",1.03
same,normalized growth,"locus YOR001W, strain rrp6, stronger effect = lower value",0.973
same,normalized growth,"locus YOR070C, strain gyp1, stronger effect = lower value",1.01
same,normalized growth,"locus YOR080W, strain dia2, stronger effect = lower value",1.03
same,normalized growth,"locus YOR083W, strain WHI5, stronger effect = lower value",0.984
same,normalized growth,"locus YOR106W, strain vam3, stronger effect = lower value",0.981
same,normalized growth,"locus YOR231W, strain MKK1, stronger effect = lower value",0.973
same,normalized growth,"locus YOR265W, strain rbl2, stronger effect = lower value",1.02
same,normalized growth,"locus YOR270C, strain vph1, stronger effect = lower value",1.03
same,normalized growth,"locus YOR290C, strain snf2, stronger effect = lower value",0.968
same,normalized growth,"locus YPL051W, strain arl3, stronger effect = lower value",0.974
same,normalized growth,"locus YPL078C, strain atp4, stronger effect = lower value",1
same,normalized growth,"locus YPL106C, strain sse1, stronger effect = lower value",1.01
same,normalized growth,"locus YPL240C, strain hsp82, stronger effect = lower value",1.03
same,normalized growth,"locus YPL256C, strain CLN2, stronger effect = lower value",0.963
